Results: PubChem BioAssay AID1688 (National Center for Advancing Translational Sciences (NCATS), 2009)
Among all 220,000 compounds or so, about 2,400 (1.1%) were called active. Roughly 7% stayed inconclusive and do not appear here. The sample holds actives, similar compounds and a random draw of the others, so the mix is not that of the screen. Calls follow the shape of the dose curve; as a rule, active = well fitted inhibition curve with a large enough effect; inconclusive = small, poorly fitted or top-dose-only effect, or effect the other way; inactive = no such curve, though single readings can be large or run the other way.

Assay: qHTS Multiplex Assay to Identify Dual Action Probes in a Cell Model of Huntington: Aggregate Formation (GFP); also: nearly all actives have a fitted effect of over 60% in size
Conditions: PC12 HttQ103-GFP aggregates, Acumen cytometry, 40 h; series mostly up to 9.22 µM; activity change, negative = inhibition: at the top concentration
Outline: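 PC12/HTTQ103-GFP, ecdysone-inducible; teb 100 nM; cpd qHTS titration; GFP aggregates read on laser cytometer, Ex 488/Em 500-530 nm.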
% is scaled to controls: 0 for no effect and ±100 for the full control effect; potency is read from the fitted curve at half-maximal effect.

Activity change, negative = inhibition, inactive:
CCOC(=O)C1C(c2ccc(OC)c(OC)c2)c2c([nH][nH]c2=O)CC1(C)O (stereo not drawn) -8.41%
S=c1[nH]nc(-c2cc(-c3ccsc3)n[nH]2)n1-c1ccccc1 -11.3%
CCC(C)N1C(=S)SC(C)(C)C1N(O)C(=O)NC1CCCCC1 (stereo not drawn) 36.2%
COc1ccc(NC(=S)Nc2ccccc2Cl)cn1 7.84% [at 46.1 µM]
FCOC(C(F)(F)F)C(F)(F)F 6.73% [at 46.1 µM]
CCOc1ccccc1N1CN(Cc2ccccc2)CNC1=S -10.6%
CCOC(=O)c1c(C)nn(-c2ncccc2NC(=O)CCC(=O)O)c1C 16.3%
O=C1CC2(CC(c3ccc(Cl)cc3)=NO2)C(=O)N1c1ccccc1 (stereo not drawn) -18.5%
Cc1ccc(NS(=O)(=O)c2ccc(N/N=C/c3ccccc3OCC(=O)O)c([N+](=O)[O-])c2)c(C)c1 -8.07%
CCOc1ccc(-n2c(O)c(/C=N/Nc3nnc(C)c(=O)[nH]3)c3ccccc3c2=O)cc1 5.42% [at 46.1 µM]
Cc1ccc(Cl)c(OCC(=O)NN2CCN(C)CC2)c1 10.6%
CCOC(=O)N/N=C1\CC(C)S(=O)(=O)c2ccc(Cl)cc21 (stereo not drawn) 2.2%
Cc1c(S(=O)(=O)NCc2ccccc2)c(=O)n(C)c(=O)n1C 34.1%
Cc1cccc(C)c1NC(=O)NC1=CCCN1C -4.99% [at 46.1 µM]
CCc1ccc(NC(=O)N2CCN(c3ccccc3)CC2)cc1 6.28% [at 46.1 µM]
C/C(=N/NC(=O)c1ccn(C)n1)c1ccncc1 8.06%
CC(/C=C/c1ccco1)=N/NC(=O)C1COc2ccccc2O1 (stereo not drawn) 4.37%
Cc1ccc2c(c1)c1ncn(Cc3ccc(F)cc3)c(=O)c1n2C -13.6%
CCOc1cccc(C(=O)Nc2cccnc2)c1 9.21% [at 46.1 µM]
Cc1cc(-c2ccc(/C=N/n3cnnc3)o2)c([N+](=O)[O-])cc1C 3.65% [at 46.1 µM]
CCOC(=O)CSc1nc(C)c(Oc2ccc(Cl)cc2Cl)c(=O)[nH]1 -4.52%
CN(C)N=Nc1ccc2nc[nH]c2c1 9.84%
CC(C)(C)c1cc(P(=O)(c2ccccc2)c2ccccc2)ccc1O 14.2%
O=C(Nc1nc2ccc([N+](=O)[O-])cc2s1)c1ccncc1 16.4%
COc1ccc(C2(C#N)CCC(C(=O)O)CC2)cc1OC1CCCC1 (stereo not drawn) 3.74% [at 46.1 µM]
Oc1ccc(Cl)c2c1CCC2 3.24% [at 46.1 µM]
Fc1ccccc1/C=N/n1c(-c2cccnc2)n[nH]c1=S -12.6%
COC(=O)c1sccc1NN1C(=O)c2ccccc2C1=O -15.1%
Cc1ccc(Cn2c(SCC(=O)N/N=C/c3ccccc3OCC(=O)O)nc3ccccc32)cc1 17.6%
COCCn1c(C)cc(C(=O)CSc2nc3ccccc3c(=O)n2C(C)COC)c1C (stereo not drawn) -9.69% [at 46.1 µM]
O=C(CCCCCNC(=O)c1ccccc1)N/N=C/c1ccccc1 10.1% [at 46.1 µM]
Cc1ccc(C(=O)NNc2ncnc3ccccc23)cc1 -15%
O=C(O)c1cccnc1Sc1ncnc2sc3c(c12)CCC3 -1.62%
C/C(Cc1ccccc1)=N\NC(=O)CNC(=O)c1ccc2c(c1)OCCO2 2.88%
Cc1cnc(NC(=O)CSc2c(Cl)cccc2Cl)s1 -1.32% [at 46.1 µM]
CCOC(=O)c1cc(NC(=O)c2cccnc2)cc(C(=O)OCC)c1 2.09% [at 46.1 µM]
NC(=O)Cc1ccc2c(c1)[nH]c1ccccc12 14%
CC(=O)c1ccc(NC(=S)NC(=O)CC(C)C)cc1 -8.99% [at 46.1 µM]
CCOC(=O)c1c(NC(=O)c2ccc(N3CCOCC3)c([N+](=O)[O-])c2)sc(C)c1C -1.54% [at 46.1 µM]
c1ccc(-c2nc(NCc3ccco3)c3ccccc3n2)cc1 11.2% [at 46.1 µM]
CCN(CC)C(=O)c1sc(NC(=O)c2ccco2)c(C#N)c1C -5.71% [at 46.1 µM]
C/[N+]([O-])=C\c1ccc([N+](=O)[O-])o1 1.96% [at 46.1 µM]
C#CCNc1ccc(C(=O)OCC)cc1 -0.897%

Potency, active:
O=C(Cc1ccc(Cl)c(Cl)c1)Nc1ccc(SC(F)F)cc1 12.6 µM
CC(C)/C=N/NC(=O)c1cc(Br)ccc1O 8.91 µM
CCC(C)N1C(=O)S/C(=C/c2ccc(Sc3nc4ccccc4[nH]3)o2)C1=O (stereo not drawn) 10 µM
CCc1ccc(-c2nn(-c3ccccc3)cc2CSC(=N)N)cc1 17.8 µM
CSc1nc(N(C)NC(=O)c2cccc(C)c2)c2ccccc2n1 1.26 µM
CC(=O)Nc1cccc(OCC(=O)/C=C2\N(C)c3ccccc3C2(C)C)c1 11.2 µM
NC(=O)c1sc2nc3c(c(-c4ccccc4)c2c1N)CCC3 7.08 µM
COc1ccc(-c2cc(C(F)(F)F)nc(S(C)(=O)=O)n2)cc1OC 10 µM
CC(C)Cc1ccc(S(=O)(=O)N2CCN(C(=O)c3ccco3)CC2)cc1 10 µM
CCCc1ccc(-c2c(C)sc(NC(=O)c3ccnn3C)c2C#N)cc1 7.08 µM
